# Test results published in PubChem BioAssay (NCATS).
# Values without a mark were called inactive. The source made the active and inactive calls. The call rests on the fitted dose curve; in most records, active means well fitted inhibition curve with a large enough effect; inconclusive means small, poorly fitted or top-dose-only effect; inactive means flat fitted curve, though single readings scatter.
# Target: Luciferin 4-monooxygenase (Photinus pyralis) (UniProt P08659)
# Test: Primary firefly luciferase (FLuc) qHTS assay for identification of artifact compounds. (AID 1845220); further: nearly all actives have a fitted effect of over 60% in size;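 on activity change, negative = inhibition: plate controls were DMSO vehicle for no effect and no enzyme for full effect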
# Settings: purified firefly luciferase, luminescence, 5 min; series mostly up to 54.1 µM; activity change, negative = inhibition: at the top concentration
# Description: PI: Alexander Tropsha Ph.D.
# UNC Eshelman School of Pharmacy
# University of North Carolina, Chapel Hill, North Carolina
# Hits from high-throughput screening (HTS) of chemical libraries are often false positives due to their interference with the assay detection technology. In response to this problem, we generated the largest publicly available library of chemical liabilities and developed a free webtool to predict HTS artifacts, both of which are described herein. More specifically, we generated, curated, and integrated HTS datasets for thiol reactivity, redox activity, and luciferase (firefly and nano) activity. Using these curated datasets, we developed and validated several Quantitative Structure-Interference Relationship (QSIR) models to predict nuisance behavior. […] These models were employed for virtual profiling of the National Center for Advancing Translational Science's (NCATS) in-house library, and 256 compounds for each assay were selected for the experimental validation of nuisance behavior. The BA for these external predictions ranged from 58 to 78% for compounds within the applicability domains of the models. […] The models developed in this study, along with aggregation models previously developed by our group (SCAM Detective) were implemented in "Liability Predictor," an online tool which may be used as part of chemical library design or for triaging HTS hits. Both the models and the curated datasets are publicly available at https://liability.mml.unc.edu/.
# SEQUENCE No. (e.g., 1, 2, 3, etc.); […] (e.g., Cells, Incubation, Reagent, etc.); VALUE; DESCRIPTION.
# 1; Reagent; 3 uL; Luciferase substrate mixture.
# 2; Compounds and control; 16 nL; Kalypsis pin tool (Wako USA) equipped with a 1536-well pin head.
# 4; Reagent; 1 uL; Luciferase enzyme.
# 6; Detection; Luminescence, ViewLux microplate reader.
# NOTES (numbers refer to Sequence numbers above)
# 1. 3 uL of luciferase substrate mixture containing D-luciferin and ATP (final concentrations of 10 uM and 10 uM, respectively) in assay buffer (10 mM Mg-acetate, 0.01% Tween-20, 0.05% bovine serum albumin, 50 mM Tris acetate, pH 7.6) was dispensed into all wells of a 1536-well assay plate (solid-bottom white plate; Greiner Bio One, Monroe, NC).
# 2. A Wako Pin-tool (Wako Automation, Richmond, VA) was used to transfer 16 nL of compounds (consisting of 7-plates in qHTS format, final concentration range 18.3 nM to 114 uM) or control PTC124 (final concentration range 1.22 nM to 40 uM).
# 3. 15 min. incubation at room temperature protected from light.
# 4. 1 uL of luciferase enzyme (final concentration 10 nM, Photinus pyralis luciferase) or buffer was dispensed for a final assay volume of 4 uL.
# 5. Plates were centrifuged (121xg, 15 seconds) and incubated for 5 minutes.
# 6. Samples were read for luminescence on a ViewLux CCD imager (PerkinElmer). Data were normalized to no-enzyme (0% activity) and no-inhibitor (DMSO; 100%) controls and the resulting percent inhibition data were fitted to a 4-parameter Hill equation using NCATS in-house software.
# Potency means the concentration at half of the fitted maximal effect.
Structure (SMILES),outcome,"activity change, negative = inhibition",Potency
CCN1CCC(n2cc(CNc3cc(Cl)c4ncc(C#N)c(Nc5ccc(F)c(Cl)c5)c4c3)nn2)CC1,inactive,–,–
NC(=O)c1noc([C@H](CCCC2CCCCC2)CC(=O)NO)n1,–,4.98%,–
CNC(=O)c1c(-c2ccc(F)cc2)oc2cc(N(CCO)S(C)(=O)=O)c(C3CC3)cc12,–,-3.75%,–
Cc1cccc2c1CC[C@H](CN1CCC(c3c(Cl)cccc3Cl)CC1)C[C@@H]2O,–,-8.59%,–
Clc1ccc(C2(c3ccc(-c4cn[nH]c4)cc3)CCNCC2)cc1,inactive,–,–
O=C(CC12CC3CC(CC(C3)C1)C2)Nc1cccc2nc(NCCNCCO)ccc12,inactive,–,–
Cc1ccc2c(c1)c1c(n2CCc2ccc(C)nc2)CCN(C)C1,–,-11.5%,–
Cc1csc(-c2nnc(Nc3ccc(Oc4ncccc4-c4ccnc(N)n4)cc3)c3ccccc23)c1,inactive,–,–
COc1ccc(-c2nc3ccc(C4=NNC(=O)CC4C)cc3[nH]2)cc1 (stereo not given),–,–,10.7 µM (active)
CCc1cccc(CC)c1NC(=O)N1Cc2[nH]nc(NC(=O)c3ccc(N4CCN(C)CC4)cc3)c2C1,inactive,–,–
CCN1CCN(c2ccc(Nc3cc(N(C)C(=O)Nc4c(Cl)c(OC)cc(OC)c4Cl)ncn3)cc2)CC1,–,1.28%,–
C[C@@H](N)c1ccc(C(=O)Nc2ccnc3[nH]ccc23)cc1,inactive,–,–
Nc1[nH]nc2nnc(-c3c(-c4ccccc4)nn4ccccc34)cc12,–,3.77%,–
COc1ccc(CCC(=O)Nc2nc3ccc(Cl)cc3s2)cc1OC,–,1.51%,–
CNc1nc(Nc2ccc(C(=O)N3CCOCC3)cc2OC)ncc1Cl,–,-20.5%,–
COc1ccc(-c2ccc3ncc4c(c3c2)n(-c2ccc(N3CCNCC3)c(C(F)(F)F)c2)c(=O)n4C)cn1,inactive,–,–
C[C@H](c1ccc(F)cc1CCCC(=O)O)N(c1cc(F)ccc1F)S(=O)(=O)c1ccc(Cl)cc1,inactive,–,–
Cc1cc2c(cc1C1(c3ccc(C(=O)O)cn3)CC1)C(C)(C)CCC2(C)C,–,2.92%,–
COc1nc(C)cnc1NS(=O)(=O)c1cccnc1-c1ccc(-c2nnco2)cc1,–,-1.1%,–
CC1(C)CC(=O)c2c(C(F)(F)F)nn(-c3ccc(C(N)=O)c(NC4CCC(O)CC4)c3)c2C1 (stereo not given),–,2.34%,–

Structure (SMILES),outcome,"activity change, negative = inhibition",Potency
CC1=C[C@@H]2[C@@H]([C@@H](O)C[C@@]3(C)[C@H]2C[C@@H](C)[C@]3(O)C(=O)CO)[C@@]2(C)Cc3cnn(-c4ccccc4)c3C=C12,–,3.9%,–
COc1cc2nccc(Oc3ccc(NC(=O)Nc4cc(C)on4)c(Cl)c3)c2cc1OC,inactive,–,–
CCN1C[C@H](C)n2c(c(O)c3c(=O)n(Cc4ccc(F)c(Cl)c4)nc(C(=O)NC)c32)C1=O,–,–,inactive
CN(C)c1ccc(-c2nc3ncc(Cl)c(N4CCN(CC(=O)Nc5nccs5)CC4)c3[nH]2)cc1,inactive [at 25.7 µM],–,–
Cc1cnc(CNC(=O)c2c(=O)c3ccc(N4CCCN(C)CC4)nc3n3c2sc2ccccc23)cn1,–,3.83% [at 11.6 µM],–
CCNC(=O)c1noc(-c2cc(C(C)C)c(O)cc2O)c1-c1ccc(CN2CCOCC2)cc1,–,4.19%,–
CNC1CCC(N(Cc2cccc(-c3ccncc3)c2)C(=O)c2sc3ccccc3c2Cl)CC1 (stereo not given),inactive,–,–
Cc1ccc2c(c1)C(=O)[C@]1(O)CCN(c3ccccc3)C1=N2,–,-0.738%,–
CN[C@@H](C)[C@H]1[C@H](O)C[C@@]2(C)[C@@H]3CC[C@H]4C(C)(C)[C@@H](NC)CC[C@@]45C[C@@]35CC[C@]12C,–,1.81% [at 11.6 µM],–
CCn1c(-c2nonc2N)nc2cncc(CNC3CCNCC3)c21,–,-6.32%,–
O=C(c1ccc(C(=O)N2CCC(N3CCCC3)CC2)c(Nc2ccccc2)c1)N1CCC(N2CCCC2)CC1,–,2.77%,–
Cc1cc(-c2ncc(CC(=O)Nc3ccc(-c4cnccn4)cn3)cc2C)ccn1,inactive,–,–
C=CC(=O)Nc1cccc(Sc2nc(Nc3ccc(N4CCN(C)CC4)cc3)ncc2Cl)c1,inactive,–,–
Cc1ccccc1-n1c(Cn2nc(-c3cccc(O)c3)c3c(N)ncnc32)nc2cccc(C)c2c1=O,inactive,–,–
CCCCn1c(=O)n(Cc2ccccc2F)c(=O)c2[nH]c(Cc3ccc(NC(C)=O)cc3)nc21,inactive,–,–
CC(C)CNc1ccnc(NCc2csc(-c3ccccc3)n2)n1,–,3.2%,–
CCN(CCO)CCCOc1ccc2c(Nc3cc(CC(=O)Nc4cccc(F)c4)[nH]n3)ncnc2c1,–,3.25%,–
CC(C)(O)CC(=O)NCCn1ccc2ncnc(Nc3ccc(Oc4cccc(C(F)(F)F)c4)c(Cl)c3)c21,–,0.477%,–
O=C(CO)N1CCC(c2[nH]nc(-c3ccc(Cl)cc3)c2-c2ccncn2)CC1,–,1.68%,–
c1ccc(CNc2nc(N3CCOc4ccccc43)nc3c2CCCC3)cc1,inactive,–,–
